In the supplement of paper PMC6992640:
± gives the standard deviation of the averaged measurements.

Key:
Assay in all cases: cell viability (% of vehicle); higher = less cytotoxic
HCI01 [1] = cells of a triple-negative basal-like breast cancer xenograft; conditions: 1 µM; 72 h
UCD52 [2] = cells of a triple-negative basal-like breast cancer xenograft; conditions: 1 µM; 72 h
WHIM2 [3] = cells of a triple-negative basal-like breast cancer xenograft; conditions: 1 µM; 72 h
WHIM30 [4] = cells of a triple-negative basal-like breast cancer xenograft; conditions: 1 µM; 72 h
HCI01 [5] = conditions: 10 µM; 72 h
HCI03 = cells of an ER-positive luminal breast cancer xenograft; conditions: 10 µM; 72 h
HCI09 = cells of a triple-negative luminal androgen receptor type breast cancer xenograft; conditions: 10 µM; 72 h
HCI11 = cells of an ER-positive luminal breast cancer xenograft; conditions: 10 µM; 72 h
HCI13 = cells of an ER-positive luminal breast cancer xenograft; conditions: 10 µM; 72 h
HCI16 = cells of a triple-negative basal-like breast cancer xenograft; conditions: 10 µM; 72 h
UCD52 [6] = conditions: 10 µM; 72 h
WHIM2 [7] = conditions: 10 µM; 72 h
WHIM30 [8] = conditions: 10 µM; 72 h

Compound | cell viability (HCI01 [1]) | cell viability (UCD52 [2]) | cell viability (WHIM2 [3]) | cell viability (WHIM30 [4]) | cell viability (HCI01 [5]) | cell viability (HCI03) | cell viability (HCI09) | cell viability (HCI11) | cell viability (HCI13) | cell viability (HCI16) | cell viability (UCD52 [6]) | cell viability (WHIM2 [7]) | cell viability (WHIM30 [8])
C#Cc1cccc(Nc2ncnc3cc(OCCOC)c(OCCOC)cc23)c1 [Erlotinib] | 62.6 | 59.8 | 53.7 | 65 | 79.4 ± 26 | 73.6 | 63.7 ± 8.2 | 74.2 | 72.7 ± 3.5 | 81.1 | 67.82 ± 0.58 | 47.9 ± 9 | 107 ± 4.9
Cc1c(C(=O)NN2CCCCC2)nn(-c2ccc(Cl)cc2Cl)c1-c1ccc(Cl)cc1 [Rimonabant] | 87.4 | 91.1 | 100 | 82.6 | 72.2 ± 38 | 114 | 22.2 ± 6.1 | 87.3 | 74.2 ± 19 | 96.7 | 62.3 ± 10 | 35.9 ± 10 | 68.4 ± 15
Clc1ccc(C(Cn2ccnc2)OCc2c(Cl)cccc2Cl)c(Cl)c1.O=[N+]([O-])O (stereo not given) [Isoconazole nitrate] | 123 | 112 | 126 | 105 | 57.9 ± 28 | 119 | 25.8 ± 3.4 | 101 | 54.2 ± 8.2 | 140 | 44.1 ± 5.8 | 52.1 ± 6.9 | 100 ± 2.2
O=C1C=CC=CC1=C1NC(=C2C=CC=CC2=O)N(c2ccc(C(=O)O)cc2)N1 [Deferasirox] | 87.9 | 92 | 92.2 | 98.2 | 65.5 ± 9.3 | 129 | 62 ± 39 | 107 | 62.9 ± 16 | 101 | 77.7 ± 33 | 95.2 ± 25 | 70.1 ± 1.5
CNC(=O)c1cc(Oc2ccc(NC(=O)Nc3ccc(Cl)c(C(F)(F)F)c3)cc2)ccn1.Cc1ccc(S(=O)(=O)O)cc1 [Sorafenib Tosylate] | 90.6 | 74.5 | 81.7 | 65.2 | 22 ± 0.23 | 65.5 | 14.6 ± 7 | 63.9 | 55.5 ± 31 | 45.9 | 82.6 ± 1 | 32.2 ± 0.44 | 41.9 ± 18
Cl.Fc1ccc(C2CCNCC2COc2ccc3c(c2)OCO3)cc1 (stereo not given) [Paroxetine HCl] | 91.6 | 79.7 | 100 | 87.4 | 63.7 ± 19 | 128 | 90.3 ± 17 | 74.8 | 120 ± 6.4 | 77.4 | 38.6 ± 4.8 | 43 ± 7.7 | 80.71 ± 0.29
CCN(CC)CCNC(=O)c1c(C)[nH]c(C=C2C(=O)Nc3ccc(F)cc32)c1C.O=C(O)CC(O)C(=O)O [Sunitinib malate] | 73.4 | 64.6 | 96 | 69.2 | 37.7 ± 18 | 73.6 | 11.3 ± 0.53 | 111 | 58.1 ± 1.6 | 128 | 15.3 ± 1.1 | 31.7 ± 12 | 41.7 ± 11
COc1cccc2c1C(=O)c1c(O)c3c(c(O)c1C2=O)C[C@@](O)(C(C)=O)C[C@@H]3O[C@H]1C[C@H](N)[C@H](O)[C@H](C)O1.Cl [Daunorubicin HCl] | 128 | 27.8 | 23.1 | 48 | 32.2 ± 4.8 | 141 | 32.8 ± 8.5 | 31.2 | 41.3 ± 3.9 | 49.9 | 30.4 ± 2.6 | 42.07 ± 0.39 | 44.6 ± 10
CC1(C)CCC(c2ccc(Cl)cc2)=C(CN2CCN(c3ccc(C(=O)NS(=O)(=O)c4ccc(NC(CCN5CCOCC5)CSc5ccccc5)c(S(=O)(=O)C(F)(F)F)c4)cc3)CC2)C1 (stereo not given) [ABT-263 (Navitoclax)] | 76.2 | 54.1 | 66.8 | 62.2 | 28 ± 2 | 44.2 | 21.8 ± 3.1 | 47.1 | 33.8 ± 0.76 | 29.6 | 36.5 ± 2.4 | 32.1 ± 4.1 | 35.2 ± 7.7
CN1CCCC1CCOC(C)(c1ccccc1)c1ccc(Cl)cc1.O=C(O)C=CC(=O)O (stereo not given) [Clemastine Fumarate] | 98.5 | 85.8 | 103 | 78.8 | 95.7 ± 30 | 79.3 | 52.8 ± 36 | 69.2 | 136 ± 24 | 74.4 | 36.5 ± 3.4 | 37.8 ± 3 | 104 ± 10
CC(C)(C)Cn1c(N)nc2ccc(-c3[nH]c(C(C)(C)C)nc3-c3ccc(F)cc3)nc21.CS(=O)(=O)O.CS(=O)(=O)O | 67.7 | 46.4 | 65.4 | 61.1 | 58.4 ± 4.5 | 54.2 | 36.8 ± 15 | 81 | 58.7 ± 0.99 | 72.3 | 36.7 ± 1.6 | 39.5 ± 3.9 | 64.2 ± 9.7
CCOC(=O)c1c(CSc2ccccc2)n(C)c2cc(Br)c(O)c(CN(C)C)c12.Cl [Arbidol HCl] | 86.5 | 78.9 | 82.9 | 92.6 | 82.6 ± 33 | 87.3 | 58.6 ± 4.3 | 114 | 64.4 ± 11 | 92.3 | 35.7 ± 1.1 | 39.3 ± 9.1 | 85.2 ± 6.7
Clc1ccc(COC(Cn2ccnc2)c2ccc(Cl)cc2Cl)c(Cl)c1.O=[N+]([O-])O (stereo not given) [Miconazole Nitrate] | 100 | 96.9 | 111 | 95.9 | 32 ± 8.9 | 93.1 | 27.3 ± 7.1 | 79.9 | 56.9 ± 7.8 | 113 | 48.6 ± 5.8 | 37 ± 9.7 | 128 ± 2
Nc1c(CC(=O)[O-])cccc1C(=O)c1ccccc1.O.[Na+] [Amfenac Sodium Monohydrate] | 97.6 | 93 | 115 | 99.5 | 56.6 ± 53 | 102 | 92.4 ± 14 | 92.6 | 114 ± 16 | 104 | 62.1 ± 8.9 | 82.7 ± 3.5 | 90.11 ± 0.73
COC(=O)C12CCC(C)(C)CC1C1C(=O)C=C3C4(C)C=C(C#N)C(=O)C(C)(C)C4CCC3(C)C1(C)CC2 (stereo not given) [Bardoxolone methyl] | 145 | 60.9 | 59.9 | 65.3 | 28.5 ± 3.9 | 33.9 | 23.1 ± 1.8 | 23.2 | 31.5 ± 3 | 30.4 | 24.6 ± 1 | 34.2 ± 5.5 | 26.8 ± 1.1
